Laboratory results taken from the supplement of paper PMC9262897, “Low-cost anti-mycobacterial drug discovery using engineered E. coli” (Nature Communications, 2022).
Structures can show the parent of a compound that is named as a salt. ± gives the standard deviation of the averaged measurements.

These compounds were tested on E. coli TESEC Alr+ wild-type control (assay: growth (OD600 after 10 h); higher = more growth (less inhibition)). Conditions: compound 0.1 mM; raw OD600 reference: median of DMSO wells 0.241, cell-free background 0.041.
Method: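 TESEC Mtb Alr E. coli, or the Alr+ wild-type control, in 384-well plates with Prestwick library compounds at 0.1 mM and 1% DMSO, across arabinose induction levels of 1E3 to 1E7 nM. Growth is read as OD600 after 10 h at 37 °C in triplicate biological replicates.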

SMILES | growth
CC(C)c1ccc2oc3nc(N)c(C(=O)O)cc3c(=O)c2c1 [Amlexanox] | 0.158 ± 0.003
CCC1=C(C)CN(C(=O)NCCc2ccc(S(=O)(=O)NC(=O)N[C@H]3CC[C@H](C)CC3)cc2)C1=O [Glimepiride] | 0.247 ± 0.0069
CCOc1ccc2ccccc2c1C(=O)N[C@@H]1C(=O)N2[C@@H]1SC(C)(C)[C@@H]2C(=O)O [Nafcillin sodium salt monohydrate] | 0.236 ± 0.0097
S=c1[nH]cnc2nc[nH]c12 [Mercaptopurine] | 0.062 ± 0.002
O=C(O)c1cccnc1 [Niacin] | 0.28 ± 0.0091
CC(=O)OCC(=O)[C@@]1(O)CC[C@H]2[C@@H]3CCC4=CC(=O)C=C[C@]4(C)[C@@]3(F)[C@@H](O)C[C@@]21C [Isoflupredone acetate] | 0.206 ± 0.028
CCc1oc2ccccc2c1C(=O)c1cc(Br)c(O)c(Br)c1 [Benzbromarone] | 0.0407 ± 0.001
NS(=O)(=O)c1cc(Cl)c(Cl)c(S(N)(=O)=O)c1 [Dichlorphenamide] | 0.25 ± 0.0031
O=C(O)[C@H]1/C(=C/CO)O[C@@H]2CC(=O)N21 [Clavulanate potassium salt] | 0.155 ± 0.0016
COc1ccccc1OCCNCC(O)COc1cccc2[nH]c3ccccc3c12 (centres undefined) [Carvedilol] | 0.0443 ± 0.0033
CC(=O)N[C@@H](CS)C(=O)O [Acetylcysteine] | 0.2422 ± 0.0011
CO[C@@]1(NC(=O)C2SC(=C(C(N)=O)C(=O)O)S2)C(=O)N2C(C(=O)O)=C(CSc3nnnn3C)CS[C@@H]21 (some centres undefined) [Cefotetan] | 0.03883 ± 0.00012
CC(=O)O[C@H]1C(=O)[C@@]2(C)[C@H]([C@H](OC(=O)c3ccccc3)[C@]3(O)C[C@H](OC(=O)[C@H](O)[C@@H](NC(=O)c4ccccc4)c4ccccc4)C(C)=C1C3(C)C)[C@]1(OC(C)=O)CO[C@@H]1C[C@@H]2O [Paclitaxel] | 0.23 ± 0.013
Nc1nc(=O)[nH]cc1F [Flucytosine] | 0.245 ± 0.0069
CN(C)CCC[C@@]1(c2ccc(F)cc2)OCc2cc(C#N)ccc21 [Escitalopram oxalate] | 0.201 ± 0.0062
CCOC(=O)OC(C)OC(=O)[C@@H]1N2C(=O)[C@@H](NC(=O)[C@H](N)c3ccccc3)[C@H]2SC1(C)C (some centres undefined) [Bacampicillin hydrochloride] | 0.239 ± 0.011
CN1CCCN=C1/C=C/c1cccs1 [Pyrantel tartrate] | 0.235 ± 0.0042
CN1CCOC(c2ccccc2)c2ccccc2C1 (centres undefined) [Nefopam hydrochloride] | 0.218 ± 0.0081
c1ccc2c(CC3=NCCN3)cccc2c1 [Naphazoline hydrochloride] | 0.231 ± 0.0088
COc1cc(C)nc(-n2nc(C)cc2OC)n1 [Epirizole] | 0.2428 ± 0.0024

SMILES | growth
CCc1cccc2c3c([nH]c12)C(CC)(CC(=O)O)OCC3 (centres undefined) [Etodolac] | 0.24 ± 0.0076
C[C@]12CC[C@@H]3c4ccc(O)cc4CC[C@H]3[C@@H]1C[C@@H](O)[C@@H]2O [Estriol] | 0.152 ± 0.0072
N#Cc1ccc(C(c2ccc(C#N)cc2)n2cncn2)cc1 [Letrozole] | 0.2404 ± 0.0017
Cc1cc(C2CCCCC2)n(O)c(=O)c1 [Ciclopirox ethanolamine] | 0.04347 ± 0.00021
CC(=O)/N=c1/sc(S(N)(=O)=O)nn1C [Methazolamide] | 0.247 ± 0.0057
CC(C)NC[C@H](O)COc1ccc(CC(N)=O)cc1 [(S)-(-)-Atenolol] | 0.244 ± 0.0056
COc1cc(OC)c(C(=O)CCCN2CCCC2)c(OC)c1 [Buflomedil hydrochloride] | 0.238 ± 0.0082
CCN1CCC[C@H]1CNC(=O)c1c(OC)ccc(Br)c1OC [Remoxipride Hydrochloride] | 0.256 ± 0.007
CN(C)c1nc(N(C)C)nc(N(C)C)n1 [Altretamine] | 0.251 ± 0.0091
Nc1ccn([C@@H]2O[C@H](CO)[C@@H](O)[C@@H]2O)c(=O)n1 [Cytarabine] | 0.24 ± 0.0059
CC(N)C12CC3CC(CC(C3)C1)C2 (centres undefined) [Rimantadine Hydrochloride] | 0.228 ± 0.0089
Cn1c(=O)c2nc[nH]c2n(C)c1=O [Theophylline monohydrate] | 0.263 ± 0.0048
O=C(O)c1ccccc1OP(=O)(O)O [Fosfosal] | 0.242 ± 0.0067
COC(=O)Nc1nc2cc(C(=O)c3ccccc3)ccc2[nH]1 [Mebendazole] | 0.202 ± 0.005
O=c1[nH]cc(F)c(=O)[nH]1 [5-fluorouracil] | 0.122 ± 0.0069
CCc1nn(CCCN2CCN(c3cccc(Cl)c3)CC2)c(=O)n1CCOc1ccccc1 [Nefazodone HCl] | 0.0424 ± 0.00076
COc1cc(NC(C)CCCN)c2ncccc2c1 (centres undefined) [Primaquine diphosphate] | 0.0466 ± 0.00081
CNS(=O)(=O)Cc1ccc2[nH]cc(CCN(C)C)c2c1 [Sumatriptan succinate] | 0.226 ± 0.0042
Cc1ccc(N(CC2=NCCN2)c2cccc(O)c2)cc1 [Phentolamine hydrochloride] | 0.219 ± 0.0053
